Test results taken from the supplement of paper PMC3334620.
The full ranking holds about 33,000 sequences; the median of “E-score (-0.5 to 0.5)” is about -0.053, and the highest 2% start at about 0.37. Many of the other results were omitted from the sample, so the highest values are more common in it than they were.

What follows are sequences tested against Hap1 (UniProt P0CE41) (assay: PBM E-score (8-mer binding enrichment) (E-score (-0.5 to 0.5)); higher = stronger / more preferred TF binding). Conditions: protein concentration: 200 nM; construct: GST-DNA-binding domain.
Procedure, shortened: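 PURExpress in vitro transcription/translation supplied GST-tagged yeast transcription factors, either full-length or DNA-binding domain. Applied at about 100-200 nM to universal all-10-mer Agilent arrays double-stranded by primer extension, the bound protein was detected with fluorescent anti-GST. E-scores, modified Wilcoxon-Mann-Whitney statistics, were given by the Universal PBM Analysis Suite to ungapped eight-base words pooled with their reverse complements after masliner normalisation.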

Sequence of UniProt P0CE41 (P0CE41 whole entry, the tested form may be a part): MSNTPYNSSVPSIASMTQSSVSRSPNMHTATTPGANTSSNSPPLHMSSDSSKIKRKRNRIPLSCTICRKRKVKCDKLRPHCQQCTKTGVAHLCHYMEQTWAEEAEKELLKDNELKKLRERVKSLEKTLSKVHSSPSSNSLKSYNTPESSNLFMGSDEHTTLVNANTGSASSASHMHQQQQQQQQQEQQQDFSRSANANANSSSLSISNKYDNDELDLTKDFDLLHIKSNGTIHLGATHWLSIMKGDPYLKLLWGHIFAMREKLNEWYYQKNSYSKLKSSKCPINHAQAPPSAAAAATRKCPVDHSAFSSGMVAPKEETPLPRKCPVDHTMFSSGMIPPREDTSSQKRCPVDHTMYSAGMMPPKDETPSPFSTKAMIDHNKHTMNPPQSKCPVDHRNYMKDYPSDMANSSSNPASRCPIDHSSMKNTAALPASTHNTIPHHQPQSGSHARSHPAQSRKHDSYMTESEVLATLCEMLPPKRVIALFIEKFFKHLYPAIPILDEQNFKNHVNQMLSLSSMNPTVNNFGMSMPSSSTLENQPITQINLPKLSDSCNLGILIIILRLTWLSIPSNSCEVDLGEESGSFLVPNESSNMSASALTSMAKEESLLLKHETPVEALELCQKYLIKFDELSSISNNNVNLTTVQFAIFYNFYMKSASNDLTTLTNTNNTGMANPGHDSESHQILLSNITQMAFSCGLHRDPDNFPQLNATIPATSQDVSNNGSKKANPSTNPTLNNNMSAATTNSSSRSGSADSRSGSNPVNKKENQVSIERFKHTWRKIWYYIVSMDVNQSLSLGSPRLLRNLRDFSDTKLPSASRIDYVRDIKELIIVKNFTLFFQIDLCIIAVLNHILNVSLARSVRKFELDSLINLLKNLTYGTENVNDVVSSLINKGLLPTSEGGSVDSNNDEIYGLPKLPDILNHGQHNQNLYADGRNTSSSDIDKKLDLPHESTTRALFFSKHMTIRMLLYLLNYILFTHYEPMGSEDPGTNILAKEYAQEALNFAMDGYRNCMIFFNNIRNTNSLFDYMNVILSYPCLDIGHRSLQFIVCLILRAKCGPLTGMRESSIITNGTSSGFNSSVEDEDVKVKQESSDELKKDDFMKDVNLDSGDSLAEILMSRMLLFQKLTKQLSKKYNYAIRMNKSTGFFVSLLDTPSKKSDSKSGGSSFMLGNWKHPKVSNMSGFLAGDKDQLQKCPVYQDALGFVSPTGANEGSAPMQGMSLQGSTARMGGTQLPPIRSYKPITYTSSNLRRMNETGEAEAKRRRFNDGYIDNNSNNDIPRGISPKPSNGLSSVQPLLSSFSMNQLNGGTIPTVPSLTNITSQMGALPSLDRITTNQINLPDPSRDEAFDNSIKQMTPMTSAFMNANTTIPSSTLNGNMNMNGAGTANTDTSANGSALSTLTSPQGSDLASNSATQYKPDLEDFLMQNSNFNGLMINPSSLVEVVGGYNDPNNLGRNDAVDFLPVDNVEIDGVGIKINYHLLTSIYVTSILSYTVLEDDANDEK

Sequence	PBM E-score
AACTCCAA	-0.0924
AGGAGAAG	-0.149
GCTGCTCA	-0.241
CTAGCCGA	0.25
AGACACGG	0.0548
CCAAGGAA	-0.0481
CCTCTTTA	-0.303
AACGGGGG	0.158
CATTTCCC	0.162
CGCCGTAG	0.187
GCGAAAAC	-0.0632
GAGCGCGA	0.0945
ATGGGAGA	-0.315
TGGAATAA	-0.128
ACCCGCTA	0.209
AGATCCCG	0.283
ATTTGGTC	0.141
CGGACTTC	0.405
CAGGACGC	-0.246
ATTCGGAA	0.311
GCATATCA	0.0762
ACGCCCGG	0.377
ATCCGCCC	0.243
ATGTAGCG	-0.0634

Sequence	PBM E-score
GACCCAAA	-0.00261
AAGTCCGT	0.417
CCACCGAG	0.14
AATAGTAT	0.103
TCTCCGCA	0.299
CAGGTTTA	-0.0176
CGGCTGAC	0.192
CCTCCGTA	0.246
TCTCCCAA	-0.0542
AGGCGGAG	0.175
CCAGACCA	-0.187
AACCGAAT	0.301
ATTCCGCG	0.285
ACGCTCGC	-0.123
CGAGATAA	0.164
AGTCCTAA	-0.207
TGGTTAAA	-0.0634
GTCAGTCA	-0.172
ACCGACGG	0.38
GGGAGTAA	0.147
CCGATACC	0.377
AAAAGCCT	-0.221
ATCCGGAT	0.414
AGGTGCTA	-0.132

Sequence	PBM E-score
ATATCCCG	0.286
ACCCCGAG	0.348
CGCCGAGA	0.37
CGATAAAA	0.382
CCTCCTCA	-0.13
GACTCGGC	0.186
CTAACAGA	-0.101
GTACCGGA	0.393
CCCTCGTA	-0.0221
CTCGGCCC	0.336
CCCCATCG	0.172
CCCGAGAA	0.351
AAAACGGG	0.174
CAATTCGG	0.267
ATAACCGA	0.386
ACCGTCCG	0.381
GACCGAGA	0.382
GCTTTCCA	-0.11
TCTCCAAA	-0.138
CCTTCGGA	0.364
AGGCTATA	-0.157
CGGTCGTA	0.383
CGGACCTA	0.425
CCGAAAAG	0.311

Sequence	PBM E-score
AAGTCTGA	-0.412
AGCGGAGA	0.276
GCCGAAAC	0.38
CCCGGCAA	0.401
GATTCTAC	-0.0077
AACGACCC	0.00262
CGGGCCTC	0.192
CATCCCGA	0.176
AGTCCACG	0.0474
AGGGATAC	-0.181
GCGGAGAC	0.348
AACACAGA	-0.116
ATTCCGTC	0.213
CATGCCGA	0.17
CCTTATCG	0.241
CGTCTGAC	-0.045
CGGGCGAA	0.375
AACCGAGC	0.371
AATCCGAG	0.338
CCGAAAAA	0.398
ACCGATAC	0.371
GGGGGTTA	-0.181
CACACCGG	0.288
GGTAACAA	0.13
